Bioassay records: PubChem, Center for Chemical Genomics, University of Michigan
HIV TAR-Tat: TAR RNA-Tat peptide displacers, HIV-1, primary screen, biochemical, FRET, FAM/TAMRA-labeled Tat. HIV-1 TAR RNA, Tat peptide displacement FRET; active compounds read high. z-score (test concentration not listed). hit rate 0.6% among 100,000. AID 1259389, 2018; active = z-score of 3 or more in at least 2 runs
CDC25B-CDK2 inh: primary biochemical HTRF screen for blockers of M-phase inducer phosphatase 2 binding to CDK2/cyclin A | z-score (test concentration not listed) | HTRF CDC25B-CDK2/CyclinA binding, anti-His/anti-Flag; active compounds read high | hit rate 0.72% among 94,000 | AID 1259370, 2018 | P30305+P24941; in the data active = z-score above about 3.2
Hits are given with their value; - = inactive; . = no result shown; ! = not active in a repeat. Rows were chosen to be rich in hits. Some 0.93% of all compounds tested hit in one or more screens of this group.

SMILES	HIV TAR-Tat	CDC25B-CDK2 inh
Cc1c(C(=O)O)sc2ncnc(NC3CCCC3)c12	-	.
CC1=C(c2ccccc2)S(=O)(=O)N=C1Nc1ccccc1Br	-	-
COc1ccc(NC(=O)CSc2nc(-c3cccs3)nc3cc(=O)[nH]n23)cc1	14.4	.
Cc1ccc(-c2cc3c4c(C)n(Cc5ccc6c(c5)OCO6)c(C)c4c(C)nn3c2)o1	35.5	22.9
O=C(Cn1ncc2ccc(Cl)cc21)N1CCc2ccccc2C1	-	-
CCCC(=O)Nc1sc2c(c1C(=O)OC)CCC2	-	-
CCC(C)Nc1ncnc2scc(-c3ccc(F)cc3)c12 (configuration not stated)	-	.
O=C1C(=O)N(CC(O)CN2C(=O)C(=O)c3ccccc32)c2ccccc21	14.6	-
O=c1cc(CSc2nnc(-c3ccc(Cl)cc3)o2)nc2sc(C3CC3)nn12	14	-
O=C(N1CCN(c2ccccc2)CC1)C1(S(=O)(=O)c2ccc(Cl)cc2)CC1	.	-
COc1ccc(N2C(=O)C3CCCN3C2c2ccc(Cl)cc2)cc1 (configuration not stated)	-	-
Cc1nnc2c(Nc3ccc(N(C)C)cc3)nc3ccccc3n12	-	-
N#Cc1nc(/C=C/c2cccs2)oc1N1CCC(Cc2ccccc2)CC1	-	-
Cc1ccc(-c2csc(Nc3ccc(S(N)(=O)=O)cc3)n2)cc1	-	-
Cc1cc(C)n2c(SCc3ccc(C(=O)c4ccccc4)cc3)nnc2n1	-	8.33
CN(C)CCN(C(=O)CCSc1ccccc1)c1nc2cc3c(cc2s1)OCO3	-	.
Cn1c(/C=C/c2ccc3c(c2)OCO3)nc2ccccc2c1=O	-	-
O=c1cc(-c2ccccc2)oc2cc(O)c(O)c(O)c12	29.3	.
COc1cccc(-c2noc(-c3ccccc3OC)n2)c1	-	-
O=c1c2ccccc2cc(Br)c2sccc12	.	-
COc1cccc2oc(-c3ccccc3)cc(=O)c12	-	.
CSc1ccc(C2C3=C(Nc4c2c(=O)[nH]c(=O)n4C)c2ccccc2C3=O)cc1 (configuration not stated)	7.42	-
CSc1nc2c(c(Nc3cccc(O)c3)n1)CCC2	-	-
Cc1c(C(=O)NC2CCCCC2)oc2ccc(S(=O)(=O)N3CC(C)CC(C)C3)cc12 (configuration not stated)	.	-
COc1cc2c(cc1OC)C1=C(C#N)CN(c3ccc(C)c(C)c3)CN1CC2	-	15.4
SMILES	HIV TAR-Tat	CDC25B-CDK2 inh
Cc1nnc(SCC(=O)Nc2ccccc2F)c2cc3sccc3n12	-	.
CCCCn1cc(S(=O)(=O)c2ccccc2)c(=O)c2cc(F)c(N3CCOCC3)cc21	-	.
O=c1nc(/C=C/c2ccc(O)c(O)c2)oc2ccccc12	18.2	-
CC1CCC(NC(=O)C2CCN(c3cnccn3)CC2)CC1 (configuration not stated)	-	-
Cn1c(=O)[nH]c2ncn(C)c2c1=O	-	-
COc1ccc(CN2CSC3=C(C#N)C(c4cccs4)CC(=O)N3C2)cc1 (configuration not stated)	-	4
CCc1ccccc1N1C(=O)C2C3c4ccccc4C(C(=O)O)(c4ccccc43)C2C1=O (configuration not stated)	-	-
O=C(NCc1cccs1)c1cc2cccc3c2n1CCS3	-	.
CCOC(=O)C1CCN(c2cc(NCCOC)c3c4c(onc24)-c2ccccc2C3=O)CC1	-	-
N#Cc1nc(/C=C/c2cccs2)oc1N1CCNCC1	-	9.3
CN(C)CCNC(=O)c1ccc(N2CCCS2(=O)=O)cc1	-	.
CC1=C(c2ccccc2)S(=O)(=O)NC1=NCCCN1CCN(c2cc(C)ccc2C)CC1	-	13.3
O=c1cc(CSc2nc3ccccc3s2)[nH]c2nc3ccccc3n12	-	-
Cc1cc(=O)n2[nH]c(C)c(-c3ccc(Cl)cc3)c2n1	.	-
O=C1C(=O)N(Cc2ccccc2)c2ccccc21	-	-
O=C(O)COc1ccc2c(c1)C(=O)c1cc(OCC(=O)O)ccc1-2	7.22	-
CCC1CN(C(=O)Nc2cccc(Cl)c2)c2ccccc2O1 (configuration not stated)	-	.
O=C(c1ccc2c(c1)OCCO2)N1CCN(c2ncccn2)CC1	-	.
COc1cc(C2CC(=O)N3CN(Cc4ccco4)CSC3=C2C#N)ccc1O (configuration not stated)	-	4.92
CCn1cnc2cc(NCc3nc4ccccc4n3Cc3ccccc3)ccc21	-	13
Cc1ccc(S(=O)(=O)/N=C(\N)Nc2nc(C)cs2)cc1	.	-
COc1cc(NS(=O)(=O)c2ccc3[nH]c4c(c3c2)CCCC4)cc(OC)c1	-	.
COc1ccc(CN2CSC3=C(C#N)C(c4cccc(OC)c4)CC(=O)N3C2)cc1 (configuration not stated)	-	7.6
CCOC(=O)N1CCN(c2ccc([N+](=O)[O-])s2)CC1	5.15	.
CC(=O)[C@H]1CCC2C3CC=C4C[C@@H](OS(=O)(=O)O)CC[C@]4(C)C3CC[C@@]21C (some centres not stated)	.	-
SMILES	HIV TAR-Tat	CDC25B-CDK2 inh
CCCCC(=O)N(c1ccc(OCC)cc1)C1C=CS(=O)(=O)C1 (configuration not stated)	-	-
CCc1nn(CCCC(=O)NC2CCCCC2)c(=O)c2cc3occc3n12	-	-
Cc1nn(S(=O)(=O)c2ccc(C(C)(C)C)cc2)c(C)c1S(=O)(=O)N1CCCC(C)C1 (configuration not stated)	-	.
CCOc1ccc(S(=O)(=O)Nc2cc3c(c4ccccc24)OC2(C3)N(C)c3ccccc3C2(C)C)cc1 (configuration not stated)	.	18.5
O=C(N1CCN(c2ccccn2)CC1)N1c2ccccc2Sc2ccccc21	.	-
COc1cc(/C=C/C(=O)O)ccc1O	-	.
COc1cc(C2Nc3cccc4cccc(c34)N2)ccc1OCc1ccccc1	-	-
O=C(CSc1nc2ccncc2[nH]1)Nc1ccc(F)c(Cl)c1	-	-
O=C(Cn1cnc2nc3c(cc2c1=O)CCCC3)NCc1ccc2c(c1)OCO2	-	.
CCOC(=O)CSc1nnc(CSc2nc(C)cc(C)n2)n1C	-	-
O=C1CCc2cc(S(=O)(=O)NC(C(=O)NCc3ccco3)c3ccccc3)ccc2N1 (configuration not stated)	.	-
O=C(Nc1cccc(O)c1)c1cccc(N2C(=O)c3cccc([N+](=O)[O-])c3C2=O)c1	.	5.13
CCOc1ccc2ncc(S(=O)(=O)c3ccc(C)cc3)c(N3CCCC3)c2c1	-	5.2
N#CC1=C2SCN(Cc3ccco3)CN2C(=O)CC1c1cccc(F)c1 (configuration not stated)	-	-
Cc1ccc2c(c1)N(C)/C(=C/c1sc3ccccc3[n+]1CCO)S2	4.3	-
COc1ccc(-c2nc(COc3ccccc3-c3nnc(-c4ccccc4)o3)c(C)o2)cc1	-	.
Cn1c(=O)c2c(-c3ccc(Cl)cc3)n(-c3ccccc3)cc2n(C)c1=O	-	-
O=c1[nH]c2ccccc2nc1Nc1ccccc1	-	-
Oc1ccc(/C=C/c2ccc(/C=C/c3ccc(O)cc3)c(Br)c2)cc1	.	-
Cc1ccc(-c2nc3ccccc3n2Cc2ccc(F)cc2)o1	-	.
CCOc1cc(C2CC(=O)N3CN(C4CCCCC4)CSC3=C2C#N)ccc1O (configuration not stated)	-	3.4
CCCN[C@H]1CCc2nc(N)sc2C1	10.6!	-
CCOc1ccc(-c2n[nH]c3c2cnc2cc4c(cc23)OCCO4)cc1	17	15
